Assay outcomes from PubChem.
FBA Mtb inh: inhibits M. tuberculosis FBA enzyme; purified M. tuberculosis FBA, fluorescence read-out; inhibition, % at 1 µM; 360,000 compounds, 2.3% hits; P9WQA3; AID 588726; in the data active means inhibition above about 27%;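 further: 0% = vehicle and 100% = reference inhibitor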
Target sequence (P9WQA3 whole entry, looked up): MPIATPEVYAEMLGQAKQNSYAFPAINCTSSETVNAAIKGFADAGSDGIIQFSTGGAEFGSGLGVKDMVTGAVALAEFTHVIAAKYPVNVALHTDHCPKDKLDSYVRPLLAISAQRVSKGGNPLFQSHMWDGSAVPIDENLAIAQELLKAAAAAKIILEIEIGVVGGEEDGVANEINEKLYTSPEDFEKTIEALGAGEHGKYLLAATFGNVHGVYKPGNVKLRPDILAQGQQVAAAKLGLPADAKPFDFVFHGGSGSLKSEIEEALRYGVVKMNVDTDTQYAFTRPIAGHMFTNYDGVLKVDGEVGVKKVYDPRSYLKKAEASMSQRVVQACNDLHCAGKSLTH
BioA inh: blocks M. tuberculosis BioA enzyme activity. 360,000 compounds, 0.096% hits. inhibition, % at 9.99 µM. purified M. tuberculosis BioA enzyme, plate reader; in the data active means inhibition above about 40%
GDH-TPI inh: inhibits GDH-TPI coupling enzymes, artifact for Mtb FBA screen; GDH-TPI coupled enzyme counterscreen, NADH absorbance; 360,000 compounds, 1.2% hits; inhibition, % at 4.8 µM; in the data active means inhibition above about 30%;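 further: 0% = DMSO wells and 100% = wells lacking the enzyme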
Rv3671c inh: inhibitors of M. tuberculosis serine protease Rv3671c. inhibition, % at 5.96 µM. 320,000 compounds, 0.048% hits. P9WHR9; in the data active means inhibition above about 38%;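 further: extracellular domain of Rv3671c used as enzyme; 0% = enzyme with DMSO and 100% = no enzyme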
FadD28 binding: inhibitors of Mycobacterium tuberculosis FadD28 bisubstrate binding. inhibition, % at 12.5 µM. 360,000 compounds, 0.22% hits. FadD28 bisubstrate probe binding, fluorescence polarization; in the data active means inhibition above about 8.5%, passing the limit was not always enough
Active calls of the source: *; · = no result given; + = active, no number. An excerpt weighted towards active compounds, which were near 3% of everything screened.

SMILES	FBA Mtb inh	BioA inh	GDH-TPI inh	Rv3671c inh	FadD28 binding
CCC(=O)NC[C@@H]1[C@@H](c2ccccc2)[C@@H](CO)N1C(=O)C1CCC1	·	-2	·	·	·
Cc1ccc(C(=O)Nc2nnc(S(=O)(=O)N3CCCCCC3)s2)cc1	3	-2	17	-6	-1
C[C@@H]1CN([C@H](C)CO)S(=O)(=O)c2ccc(C#CC3(O)CCCC3)cc2O[C@@H]1CN(C)C(=O)Cc1ccncc1	·	2	·	·	·
CCN=c1scc(-c2ccco2)n1/N=C/c1ccc(OC)c(O)c1	-1	-1	32*	8	9.4*
C[C@H]1CCCCO[C@H](CN(C)C(=O)Nc2ccc(F)cc2)[C@@H](C)CN([C@@H](C)CO)C(=O)c2cc(NS(=O)(=O)c3cccs3)ccc2O1	·	-2	·	·	·
O=C(c1ccco1)N1CCN(C(=O)c2cc3c(s2)-c2ccccc2OC3)CC1	113*	0	15	-13	-1
Cc1noc2c1C(c1ccc(N(C)C)cc1)C1=C(CC(C)(C)CC1=O)N2 (stereo unspecified)	0	1	-5	3	-4
C[C@@H]1CN([C@H](C)CO)C(=O)Cc2cc(NC(=O)C3CC3)ccc2O[C@H]1CN(C)CC1CC1	·	0	·	·	·
O=C(C[C@@H]1C=C[C@H](NC(=O)C2CCOCC2)[C@@H](CO)O1)Nc1ccc(-c2ccccc2)cc1	·	2	·	·	·
Cc1noc(C)c1S(=O)(=O)Nc1ccc2c(c1)C(=O)N([C@@H](C)CO)C[C@@H](C)[C@@H](CN(C)S(=O)(=O)c1cn(C)cn1)OCCCC[C@@H](C)O2	·	1	·	·	·
O=C(C[C@H]1C=C[C@H](NC(=O)NC2CCCCC2)[C@H](CO)O1)NCc1ccc(F)cc1	·	-3	·	·	·
O=C1N/C(=N/N=C/c2ccco2)SC1Cc1ccccc1 (stereo unspecified)	-1	3	27	6	-1
Cc1c(C)c(C)c2[nH]c(-c3ccc4c(c3)OCO4)nc2c1C	173*	·	3	0	-2
C[C@@H]1CN([C@H](C)CO)C(=O)CCCn2nncc2CO[C@H]1CN(C)CC1CCCCC1	·	-5	·	·	·
CC(=O)OC[C@H]1O[C@@H](Oc2cc(O)cc3oc(-c4ccc(O)cc4)cc(=O)c23)[C@H](O[C@@H]2O[C@@H](C)[C@H](O)[C@@H](O)[C@H]2O)[C@@H](O)[C@@H]1O	13	-1	33*	-1	1
O=C(C[C@H]1C=C[C@H](NS(=O)(=O)c2ccccc2)[C@@H](CO)O1)N1CCc2ccccc2C1	·	-3	·	·	·
CO[C@@H]1CN(C)C(=O)c2ccc(NS(=O)(=O)CC(F)(F)F)cc2OC[C@@H](C)N(C(=O)c2ccc3c(c2)OCO3)C[C@H]1C	·	1	·	·	·
O=c1c2cc(N3CCOCC3)ccc2[nH]c(=S)n1CCCN1CCCCC1	4	-3	31*	-7	0
COc1cc(/C=N/NC(=S)Nc2cccc(S(=O)(=O)N(C)C)c2)ccc1O	1	2	45*	4	0
COc1cc(Cl)cc(C(c2c(C(=O)O)[nH]c3ccccc23)c2c(C(=O)O)[nH]c3ccccc23)c1O	0	0	1	10	33*
CCCc1cc(C(=O)O)c2ccccc2n1	2	-1	1	3	-4
CCn1c(-c2ccco2)nc2ccccc21	16	0	-10	-2	-4
CC(C)OC(=O)c1c(N)n(CCCN2CCOCC2)c2nc3ccccc3nc12	147*	-2	12	-2	-1
O=C(NCCc1ccccc1)c1coc(=O)c(Br)c1	24	2	41*	·	·
Cc1nn(-c2ccc(F)cc2F)c(=O)c2noc(C)c12	1	·	1	6	-1
SMILES	FBA Mtb inh	BioA inh	GDH-TPI inh	Rv3671c inh	FadD28 binding
Cc1cc(NS(=O)(=O)c2ccc(Nc3nc(-c4sc(N)nc4C)cs3)cc2)no1	2	6	20	-13	55*
O=C(N/N=C/c1cccs1)c1ccc(NC(=O)c2ccccc2Cl)cc1	0	·	33*	1	-4
CCn1c(-c2ccc[nH]c2=O)nc2ccccc21	134*	2	4	2	-2
c1coc(C2=NC(c3ccco3)C(c3ccco3)N2)c1 (stereo unspecified)	49*	-1	1	·	0
O=C(NCCCN1CCOCC1)c1sc2cc([N+](=O)[O-])ccc2c1Cl	54*	2	4	-19	0
COc1ccc(C(C#N)N2CCOCC2)cc1 (stereo unspecified)	2	0	5	4	0
N#Cc1cc2c(=O)n3ccccc3nc2n(-c2ccccc2Cl)c1=O	+	-1	-3	0	-4
